Unmarked numbers belong to inactive results. Records with an inconclusive call do not appear. Activity calls are given as the source filed them. Calls follow the shape of the dose curve; as a rule, active = well fitted curve in the direction sought with a large enough effect; inconclusive = small, poorly fitted or top-dose-only effect, or another doubt; inactive = no such curve, though single readings can be large; an effect the other way counts as inactive or inconclusive.

The values that follow come from PubChem BioAssay (NCATS).

The subject of assay [1] is Nanoluciferase (engineered Oplophorus gracilirostris luciferase). As to the kind of experiment: Primary Nanoluciferase (NLuc) qHTS assay for identification of artifact compounds. (AID 1845222).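 Also: NLuc secreted into diluted conditioned medium of S16 cells; 0% = DMSO and -100% = no enzyme.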 The essentials:
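Using secreted nanoluciferase in S16 culture medium (0.22 um filtered, 1:55 dilution), compounds were preincubated 15 min at RT. Signal was generated with Nano-Glo reagent (1:100) over 5 min.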
For orientation: Quantitative high-throughput screening tests each substance at several concentrations.

A short description of assay [2]: Primary redox qHTS assay for identification of artifact compounds. (AID 1845223). The essentials:
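Redox-cycling detection via DTT (250 uM final) oxidation coupled to Amplex Red (25 uM)/HRP (250 mU/mL) in HBSS. 15 min preincubation plus 30 min after DTT, room temperature. Ex/Em 525/598 nm; 4-parameter Hill fit against DMSO and 10 uM DA3003.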

The nature of assay [3]: Quantitative High-Throughput drug screen in 47 multiple myeloma cell lines against the NCATS MIPE library collection: FR4_PLB cell viability assay (AID 1918924; also: nearly all actives have a fitted effect of over 35% in size; also: potency is read from the fitted curve at half-maximal effect). In outline: (§1)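 qHTS of the MIPE 4.0 collection: 500 myeloma cells/well, 48 h drug exposure at 37C in 5% CO2, then CellTiter-Glo for 5 min at room temperature before luminescence reading.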
Assay [4] is described as follows: Quantitative High-Throughput drug screen in 47 multiple myeloma cell lines against the NCATS MIPE library collection: Delta47_JCRB cell viability assay (AID 1918925; also: nearly all actives have a fitted effect of over 45% in size; also: potency is read from the fitted curve at half-maximal effect). The essentials: (§2)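 Luminescent ATP measurement with CellTiter-Glo gives viability, scaled between DMSO-only wells (100%) and media-only wells (0%). Cells, 500 per well, faced library compounds for 48 hours at 37C.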

The nature of assay [5]: Quantitative High-Throughput drug screen in 47 multiple myeloma cell lines against the NCATS MIPE library collection: EJM_DSMZ cell viability assay (AID 1918926; also: nearly all actives have a fitted effect of over 30% in size; also: potency is read from the fitted curve at half-maximal effect). The essentials:
as §2

Assay [6] is described as follows: Quantitative High-Throughput drug screen in 47 multiple myeloma cell lines against the NCATS MIPE library collection: ARP1_JJKsccF8 cell viability assay (AID 1918928; also: nearly all actives have a fitted effect of over 40% in size; also: potency is read from the fitted curve at half-maximal effect). The essentials: (§3)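 Each line was plated at 500 cells/well and treated 48 h with library drugs. Viability came from CellTiter-Glo luminescence relative to DMSO and cell-free medium controls.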
Assay [7] is described as follows: Quantitative High-Throughput drug screen in 47 multiple myeloma cell lines against the NCATS MIPE library collection: Karpas620_DSMZ cell viability assay (AID 1918959). Also: nearly all actives have a fitted effect of over 30% in size. Also: potency is read from the fitted curve at half-maximal effect. In outline:
as §1

Assay [8] can be described thus: Quantitative High-Throughput drug screen in 47 multiple myeloma cell lines against the NCATS MIPE library collection: KMM1_JCRB cell viability assay (AID 1918960). Also: nearly all actives have a fitted effect of over 30% in size. Also: potency is read from the fitted curve at half-maximal effect.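 As to viability (% of DMSO): 100% = DMSO-treated cells and 0% = medium-only wells.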 The essentials: as §3
Assay [9] can be described thus: Quantitative High-Throughput drug screen in 47 multiple myeloma cell lines against the NCATS MIPE library collection: JIM3_ECACC cell viability assay (AID 1918963; also: nearly all actives have a fitted effect of over 35% in size). In outline:
as §1

Assay [10] is described as follows: Quantitative High-Throughput drug screen in 47 multiple myeloma cell lines against the NCATS MIPE library collection: JIM1_ECACC cell viability assay (AID 1918964). In outline: as §2
Assay [11] in a line: Quantitative High-Throughput drug screen in 47 multiple myeloma cell lines against the NCATS MIPE library collection: H1112_PLB cell viability assay (AID 1918967; also: nearly all actives have a fitted effect of over 30% in size; also: potency is read from the fitted curve at half-maximal effect). In outline:
as §2

Assay [12] is described as follows: Quantitative High-Throughput drug screen in 47 multiple myeloma cell lines against the NCATS MIPE library collection: AMO1_DSMZ cell viability assay (AID 1918927; also: nearly all actives have a fitted effect of over 30% in size; also: potency is read from the fitted curve at half-maximal effect). The essentials:
as §2

A short description of assay [13]: Quantitative High-Throughput drug screen in 47 multiple myeloma cell lines against the NCATS MIPE library collection: Karpas417_ECACC cell viability assay (AID 1918961). To be noted: Karpas417 myeloma viability, CellTiter-Glo ATP luminescence, 48 h; viability (% of DMSO): at 45.8 µM (top of the series). In outline: as §2
Assay [14] can be described thus: Quantitative High-Throughput drug screen in 47 multiple myeloma cell lines against the NCATS MIPE library collection: KHM11_PLB cell viability assay (AID 1918962). Also: nearly all actives have a fitted effect of over 35% in size. Also: potency is read from the fitted curve at half-maximal effect. In outline: as §1
Assay [15] can be described thus: Quantitative High-Throughput drug screen in 47 multiple myeloma cell lines against the NCATS MIPE library collection: KMS27_JCRB cell viability assay (AID 1918970). Also: nearly all actives have a fitted effect of over 30% in size. Also: potency is read from the fitted curve at half-maximal effect. In outline:
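Myeloma cells (500 per well) were exposed to MIPE 4.0 compounds for 48 h at 37 °C, 5% CO2; viability was read as ATP luminescence with CellTiter-Glo, normalized to DMSO-only (100%) and media-only (0%) wells.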

Assay [16] in a line: Quantitative High-Throughput drug screen in 47 multiple myeloma cell lines against the NCATS MIPE library collection: KMS12BM_JCRB cell viability assay (AID 1918971). Also: potency is read from the fitted curve at half-maximal effect; nearly all actives have a fitted effect of over 35% in size. In outline: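 Steps: seed 500 cells per well; pin-transfer MIPE 4.0 library; incubate 48 h at 37C, 5% CO2, humidified; add CellTiter-Glo, 5 min room temperature; read luminescence.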
Assay [17] is described as follows: Quantitative High-Throughput drug screen in 47 multiple myeloma cell lines against the NCATS MIPE library collection: Karpas25_ECACC cell viability assay (AID 1918968). In outline:
as §2

Assay [18] can be described thus: Quantitative High-Throughput drug screen in 47 multiple myeloma cell lines against the NCATS MIPE library collection: ARD_JJKsccE7 cell viability assay (AID 1918929; also: potency is read from the fitted curve at half-maximal effect). The essentials: as §2
Assay [19] is described as follows: Quantitative High-Throughput drug screen in 47 multiple myeloma cell lines against the NCATS MIPE library collection: INA6_PLB cell viability assay (AID 1918965; also: potency is read from the fitted curve at half-maximal effect; nearly all actives have a fitted effect of over 55% in size). In outline: as §2

For the molecule `CCN(CCO)CCCC(C)Nc1ccnc2cc(Cl)ccc12` (centres undefined), the activity, negative = inhibition in assay [1] is -2.86% [at 6.45 µM]. The redox activity (% of DA3003) in assay [2] is -6.64% [at 6.41 µM]. Also, the Potency entry in assay [3], in assay [4], in [5], in assay [6], in assay [7] and in [8] was “inactive” each time. Further, the Potency result in assay [9], in [10] and in assay [11] was “inactive” in each case.
On to `COc1c(O)cc2c(c1O)[C@@H]1O[C@H](CO)[C@@H](O)[C@H](O)[C@H]1OC2=O`, for which the result in [1] and in assay [2] was inactive. The Potency entry in assay [3], in [5], in [12], in assay [7], in assay [8] and in assay [13] was “inactive” throughout. In addition, the Potency entry in assay [14], in [10], in [11] and in [15] was “inactive” throughout. The Potency in assay [16] is 4.18 µM (active).
For the molecule `CC(C)C[C@H](NC(=O)[C@H](Cc1ccccc1)NC(=O)c1cnccn1)B(O)O`, the call in assay [1] and in [2] was inactive. In addition, the Potency in assay [3] was 0.0093 µM (active); in [5] it was 0.0166 µM (active); in assay [6], 0.0083 µM (active); in assay [14] it was 0.0083 µM (active); in [11] it was 0.0132 µM (active); in assay [17], 0.0074 µM (active). Further, the Potency in [16] was 0.0148 µM (active).
Consider `CCCS(=O)c1ccc2nc(NC(=O)OC)[nH]c2c1` (centres undefined), for which the molecule was classed as inactive in [1] and in assay [2]. In addition, the Potency is 11.8 µM (active) in assay [3], 23.5 µM (active) in assay [6] and 20.9 µM (active) in assay [16]. For the same molecule, the Potency entry in assay [5], in assay [12], in assay [7], in assay [8], in assay [10] and in [15] was “inactive” throughout.
With `COc1ccc2cc([C@H](C)C(=O)O)ccc2c1`, in assay [2], the call was inactive. For the same molecule, the Potency result in assay [3], in assay [5], in assay [12], in assay [6], in assay [18] and in assay [7] was “inactive” each time. Moreover, the Potency entry in assay [8], in [10] and in assay [11] was “inactive” each time. Besides, the Potency in assay [14] was 29.6 µM (active); in [17], 20.9 µM (active).
Take `Cc1nccn1CC1CCc2c(c3ccccc3n2C)C1=O` (centres undefined): the molecule was called inactive in assay [1] and in assay [2]. Moreover, the Potency result in assay [3], in [5], in assay [18], in [8] and in assay [15] was “inactive” throughout.
On to `CC1(C)C(=O)N(CCN2CCC(C(=O)c3ccc(F)cc3)CC2)c2ccccc21`, for which the Potency entry in assay [3] and in [5] was “inactive” each time. The Potency is 16.6 µM (active) in assay [4]; 6.62 µM (active) in assay [12]; 20.9 µM (active) in assay [6]; 9.35 µM (active) in assay [18]; 3.72 µM (active) in assay [7]; 8.33 µM (active) in [8]. Further, the Potency in [14] was 2.09 µM (active); in [17], 13.2 µM (active); in [15], 13.2 µM (active).
As to `Cc1nc(Nc2ncc(C(=O)Nc3c(C)cccc3Cl)s2)cc(N2CCN(CCO)CC2)n1`, the molecule was called inactive in assay [1] and in [2]. The Potency in assay [12] was 2.64 µM (active); in [18], 2.35 µM (active); in [7] it was 16.6 µM (active); in assay [8], 1.05 µM (active); in assay [17], 0.332 µM (active); in assay [15] it was 10.5 µM (active).
With `O=C(O)c1cccc(-c2noc(-c3ccccc3F)n2)c1`, in assay [2], the outcome was inactive. Moreover, the Potency result in assay [3], in [4], in assay [5], in assay [12], in [7] and in assay [8] was “inactive” each time. Moreover, the Potency entry in [10] and in assay [11] was “inactive” throughout. Also, the values for the Potency in assay [18], in assay [19] and in [16] were 14.8 µM (active), 23.5 µM (active) and 16.6 µM (active), respectively.
